Data on ten compounds can be found in PubChem BioAssay (NCATS).

Test [1] can be described thus: P-glycoprotein substrates identified in KB-3-1 adenocarcinoma cell line, qHTS therapeutic library screen (AID 1346986).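 Further: potency means the concentration at half of the fitted maximal effect; potency is for cytotoxicity meaning loss of cell viability; nearly all actives have a fitted effect of over 60% in size.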 An outline of the steps:
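Viability read by CellTiter-Glo after 72 h compound exposure in dose-response of KB-3-1 and KB-8-5-11 (P-gp-high) cells. Hits needed AC50 < 10 uM, >50% maximum response and curve class -1.1 to -2.4. Cherry-picks retested ± tariquidar, including pcDNA/MDR-19 HEK-293 pair.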
(In general: In qHTS, concentration-response curves come from the screen itself.)

Test [2] in a line: qHTS drug screen for cell cycle checkpoint inhibitors in PARPi-resistant BRCA-mutant ovarian cancer cell lines. (AID 1963452; calls by dose curve; further: potency means the concentration at half of the fitted maximal effect). Particulars: PEO1/OlaR viability, CellTiter-Glo luminescence, 96 h; for Z-AUC: stronger effect = lower value. An outline of the steps:
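PEO1, PEO4 and PEO1/OlaR ovarian cancer cells, 600 per well, exposed 96 h at 37C to a dilution series. Viability read by CellTiter-Glo luminescence, normalized to DMSO and empty wells; activity summarized as Z-AUC.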

Test [3] has as its system HaCat. Kind of test: Cytotoxic Profiling of Annotated Libraries Using Quantitative High-Throughput Screening (AID 1296008). Further: nearly all actives have a fitted effect of over 60% in size. Further: potency means the concentration at half of the fitted maximal effect. On max response: on the % scale 0 is the no-effect control and ±100 the full control effect. Particulars: Five cell lines viability, CellTiter-Glo ATP luminescence, 48-72 h; max response: stronger effect = lower value. An outline of the steps:
(§1)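 Cytotoxicity was measured as CellTiter-Glo ATP luminescence, read after 10 min at room temperature. Compound treatment of the cells lasted 48 or 72 hr at 37 degrees Celsius in a qHTS format.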
On the technique in general: ATP-based viability assays read luminescence as a measure of living cells.

Test [4] is described as follows: P-glycoprotein substrates identified in KB-8-5-11 adenocarcinoma cell line, qHTS therapeutic library screen (AID 1346987). Further: nearly all actives have a fitted effect of over 65% in size. Further: potency means the concentration at half of the fitted maximal effect. A digest of the protocol: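 Luminescence from CellTiter-Glo, read 5 min after addition, quantified survival of KB-8-5-11 (P-gp-overexpressing) cells exposed to compounds for 72 h. AC50 was derived from concentration-response curves.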
For test [5], the system named is Zika virus NS2B-NS3 protease (unlinked complex). The test is described as follows: Primary screen GU Rhodamine qHTS for Zika virus inhibitors: Unlinked NS2B-NS3 protease assay (AID 1347159). Further: nearly all actives have a fitted effect of over 60% in size. Further: potency means the concentration at half of the fitted maximal effect. On activity change, negative = inhibition: on the % scale 0 is the no-effect control and ±100 the full control effect. A digest of the protocol:
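Buffer 10 mM Tris-HCl pH 8.0, 0.01% Tween 20. Unlinked protease 25 nM; compound preincubation 15 min, RT, protected from light. Substrate Rhod110, 1.5 microM; ~15% conversion in 15 min.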

The subject of test [6] is CRL-7250. The test is described as follows: Cytotoxic Profiling of Annotated Libraries Using Quantitative High-Throughput Screening (AID 1296008). Further: nearly all actives have a fitted effect of over 60% in size. Further: potency means the concentration at half of the fitted maximal effect. The settings on record: Five cell lines viability, CellTiter-Glo ATP luminescence, 48-72 h; max response: stronger effect = lower value. A digest of the protocol: as §1
The subject of test [7] is PA-1. Kind of test: Primary qHTS to identify gynecologic anti-cancer compounds using libraries of approved drugs and bioactive compounds (AID 1345084). Further: nearly all actives have a fitted effect of over 55% in size. Further: potency means the concentration at half of the fitted maximal effect. The settings on record: Gynecologic cancer cell panel viability, ATPlite luminescence, 48 h; series mostly up to 57.5 µM. An outline of the steps: (§2)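 Cell viability after 48 h drug treatment, ATPlite luminescence readout; five doses.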

In test [8] the test system is HACAT. The test is described as follows: qHTS assay to identify novel small-molecules to repurpose for Merkel cell carcinoma treatment (AID 1296009). Further: nearly all actives have a fitted effect of over 60% in size. Particulars: MCC and control cell lines, CellTiter-Glo viability, 72 h; at 44.8 µM (top of the series) unless noted. An outline of the steps:
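Cell viability, measured as CellTiter-Glo luminescence, was normalized between DMSO and no-cell wells. The cells had been exposed to 8- or 11-point compound dilutions for 72 hr at 37 degree celsius.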

The test system of test [9] is SKOV3. The test is described as follows: Primary qHTS to identify gynecologic anti-cancer compounds using libraries of approved drugs and bioactive compounds (AID 1345084). Further: nearly all actives have a fitted effect of over 55% in size. Further: potency means the concentration at half of the fitted maximal effect. The settings on record: Gynecologic cancer cell panel viability, ATPlite luminescence, 48 h; series mostly up to 57.5 µM. A digest of the protocol: as §2
Test [10] addresses Cytochrome P450 2D6 (Homo sapiens) (UniProt P10635). Kind of test: Cytochrome P450 family 2 subfamily D member 6 (CYP2D6) small molecule antagonists: luciferase biochemical (cell-free) qHTS assay (AID 1645840; active means well fitted curve in the direction sought with a large enough effect in the repeat runs; an effect the other way counts as inactive or inconclusive; further: nearly all actives have a fitted effect of over 55% in size; further: potency means the concentration at half of the fitted maximal effect; on activity change, negative = inhibition: on the % scale 0 is the no-effect control and ±100 the full control effect). A digest of the protocol: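 P450-Glo CYP2D6 system: proluciferin substrate converted by enzyme to luciferin, read by luminescence proportional to activity. Enzyme-substrate mix with compound 10 min at room temperature, then NADPH regeneration 1 h before detection reagent.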

The target of test [11] is Cytochrome P450 2C9 (Homo sapiens) (UniProt P11712). The test is described as follows: Cytochrome P450 family 2 subfamily C member 9 (CYP2C9) small molecule antagonists: luciferase biochemical (cell-free) qHTS assay (AID 1645842; active means well fitted curve in the direction sought with a large enough effect in the repeat runs; an effect the other way counts as inactive or inconclusive; further: potency means the concentration at half of the fitted maximal effect; nearly all actives have a fitted effect of over 55% in size). An outline of the steps: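 P450-Glo CYP2C9 system: proluciferin substrate with enzyme in mix containing 0.4% BSA, 10 min at room temperature, then NADPH regeneration solution added and incubated 1 h at 37C. Detection reagent stopped reaction; luminescence read after 20 min as RLU.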
Chain of Cytochrome P450 2C9 (Homo sapiens) (P11712 whole entry, looked up): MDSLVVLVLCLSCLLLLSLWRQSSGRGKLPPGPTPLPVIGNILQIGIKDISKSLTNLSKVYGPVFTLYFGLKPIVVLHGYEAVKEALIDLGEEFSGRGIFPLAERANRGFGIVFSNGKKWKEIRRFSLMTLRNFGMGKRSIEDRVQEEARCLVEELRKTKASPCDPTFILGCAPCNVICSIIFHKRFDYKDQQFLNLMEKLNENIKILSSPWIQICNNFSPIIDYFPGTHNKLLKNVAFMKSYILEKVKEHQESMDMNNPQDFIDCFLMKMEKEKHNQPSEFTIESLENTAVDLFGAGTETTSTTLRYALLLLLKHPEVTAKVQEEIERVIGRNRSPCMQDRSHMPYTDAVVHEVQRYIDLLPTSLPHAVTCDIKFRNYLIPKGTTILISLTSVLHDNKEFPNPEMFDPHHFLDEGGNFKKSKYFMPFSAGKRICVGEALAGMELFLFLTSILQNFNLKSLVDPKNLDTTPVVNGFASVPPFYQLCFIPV

Test [12] can be described thus: Confirmatory screen GU Rhodamine qHTS for Zika virus inhibitors qHTS (AID 1347157). Further: potency means the concentration at half of the fitted maximal effect; nearly all actives have a fitted effect of over 70% in size. A digest of the protocol: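 A qHTS format was used, with compound concentrations ranging up to 114 microM. Each compound was preincubated with 25 nM NS2B-NS3 protease, and the substrate was then added at 1.5 microM. Curves were fitted with a 4-parameter Hill model.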
Test [13] in a line: HepG2 cells viability qHTS for Zika virus inhibitors (AID 1347168). Further: on the % scale 0 is the no-effect control and ±100 the full control effect. An outline of the steps:
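Luminescent ATP readout (CellTiter Glo) after 30 min at 37 degrees C gives viability; cells in DMEM + 4% FBS were treated 24 to 48 hours with compound, following overnight attachment.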

For test [14], the target named is Catechol O-methyltransferase (Homo sapiens) (UniProt P21964). Kind of test: Confirmatory Screen for Target Class Profiling of Small Molecule Inhibitors of Methyltransferases (AID 1745852; calls by dose curve; further: potency means the concentration at half of the fitted maximal effect). The settings on record: MTase-Glo luminescence, SAH detection, recombinant enzyme; measured here: COMT max response; stronger effect = lower value.
Chain of Catechol O-methyltransferase (Homo sapiens) (P21964 whole entry, looked up): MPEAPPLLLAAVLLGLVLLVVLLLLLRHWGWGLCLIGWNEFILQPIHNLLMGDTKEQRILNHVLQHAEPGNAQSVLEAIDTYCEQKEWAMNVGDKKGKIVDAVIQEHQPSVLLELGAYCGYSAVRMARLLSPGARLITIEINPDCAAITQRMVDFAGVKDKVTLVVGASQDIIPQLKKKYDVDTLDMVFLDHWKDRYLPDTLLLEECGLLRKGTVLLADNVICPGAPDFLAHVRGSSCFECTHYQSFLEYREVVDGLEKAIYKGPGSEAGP
Test [15] addresses Guanidinoacetate N-methyltransferase (Homo sapiens) (UniProt Q14353). The test is described as above. The settings on record: activity change, negative = inhibition: at 57.3 µM (top of the series) unless noted.
In test [16] the target is Nicotinamide N-methyltransferase (Homo sapiens) (UniProt P40261). Described as above. Particulars: MTase-Glo luminescence, SAH detection, recombinant enzyme; measured here: NNMT max response; stronger effect = lower value.
Chain of Nicotinamide N-methyltransferase (Homo sapiens) (P40261 whole entry, looked up): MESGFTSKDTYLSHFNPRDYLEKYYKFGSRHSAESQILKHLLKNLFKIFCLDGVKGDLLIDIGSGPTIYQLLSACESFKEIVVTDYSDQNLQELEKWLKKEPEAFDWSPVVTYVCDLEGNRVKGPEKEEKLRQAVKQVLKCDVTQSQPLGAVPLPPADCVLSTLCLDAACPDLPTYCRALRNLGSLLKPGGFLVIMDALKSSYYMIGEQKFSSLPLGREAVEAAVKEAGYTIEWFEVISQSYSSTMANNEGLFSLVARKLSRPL
Test [17] concerns the target Phenylethanolamine N-methyltransferase (Homo sapiens) (UniProt P11086). The test is described as above. Particulars: MTase-Glo luminescence, SAH detection, recombinant enzyme; measured here: PNMT max response; stronger effect = lower value.

The structures appear in SMILES notation. Records with an inconclusive call do not appear. Calls of active or inactive are those of the source. Unless noted, the call rests on the fitted dose curve; in most records, active means well fitted curve in the direction sought with a large enough effect; inconclusive means small, poorly fitted or top-dose-only effect, or another doubt; inactive means no such curve, though single readings can be large; an effect the other way counts as inactive or inconclusive.

Chain of Cytochrome P450 2D6 (Homo sapiens) (P10635 whole entry, looked up): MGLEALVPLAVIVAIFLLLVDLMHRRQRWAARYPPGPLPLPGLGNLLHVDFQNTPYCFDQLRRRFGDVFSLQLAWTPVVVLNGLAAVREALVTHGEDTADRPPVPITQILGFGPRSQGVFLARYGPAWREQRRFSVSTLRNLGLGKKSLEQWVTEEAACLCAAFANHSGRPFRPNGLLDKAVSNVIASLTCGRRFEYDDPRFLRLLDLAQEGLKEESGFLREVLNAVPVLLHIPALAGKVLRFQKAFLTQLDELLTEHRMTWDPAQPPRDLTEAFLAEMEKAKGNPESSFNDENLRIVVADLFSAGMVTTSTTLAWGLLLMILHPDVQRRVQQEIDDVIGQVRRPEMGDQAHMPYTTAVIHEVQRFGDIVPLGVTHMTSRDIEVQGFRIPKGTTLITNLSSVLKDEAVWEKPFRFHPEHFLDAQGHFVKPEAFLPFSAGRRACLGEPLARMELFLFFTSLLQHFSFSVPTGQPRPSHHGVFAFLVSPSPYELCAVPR
Chain of Phenylethanolamine N-methyltransferase (Homo sapiens) (P11086 whole entry, looked up): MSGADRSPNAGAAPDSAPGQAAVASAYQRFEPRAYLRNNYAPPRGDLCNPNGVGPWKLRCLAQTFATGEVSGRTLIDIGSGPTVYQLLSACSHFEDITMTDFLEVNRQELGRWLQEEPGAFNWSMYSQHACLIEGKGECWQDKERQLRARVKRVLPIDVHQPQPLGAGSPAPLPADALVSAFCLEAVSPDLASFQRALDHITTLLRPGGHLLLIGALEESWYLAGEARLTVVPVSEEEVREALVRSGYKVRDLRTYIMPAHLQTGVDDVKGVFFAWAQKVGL

On to `C[C@@H]1COCCN1c1cc(C2(S(C)(=N)=O)CC2)nc(-c2ccnc3[nH]ccc23)n1` (stereo partly specified), for which the values for the Potency in test [1], in [2] and in [3] were 6.51 µM (active), 2.75 µM (active) and 16.6 µM (active), respectively. Also, the Z-AUC in test [2] (measured here: PEO1 parental Z-AUC) was -1.94; in test [2] (measured here: PEO4 Z-AUC), -1.89.

With `CC1(C)CC[C@]2(C(=O)OC3OC(CO)C(O)C(O)C3O)CC[C@]3(C)C(=CCC4[C@@]5(C)CC[C@H](OC6OC(C(=O)O)C(O)C(O)C6O)C(CO)(CO)C5CC[C@]43C)[C@@H]2C1` (stereo partly specified), the outcome in [4] is “inactive [at 9.29 µM]”. Further, in test [5], the Potency entry is “inactive”. Also, the Potency is 2.46 µM (active) in test [6] and 3.16 µM (active) in test [7].

For `CC1CCC2C(C)(C)C(O)CCC2(C)C12Cc1c(O)cc3c(c1O2)CN(C(CCCN=C(N)N)C(=O)O)C3=O` (stereo unspecified), the Potency result in [5] and in test [9] was “inactive” in each case. Also, the outcome in test [3] is “inactive”. Moreover, the outcome in test [8] is “inactive [at 17.4 µM]”.

For `CC(=O)c1c(OCCN2CCCCC2)c(OCCC(C)c2ccc(F)cc2)c2oc(C)nc2c1C` (stereo unspecified), the Potency in test [4] was 20.6 µM (active); in test [10], 0.477 µM (active); in test [11], 19 µM (active). In test [5], the Potency result was “inactive”. The outcome in test [3] and in test [8] was “inactive” in each case.

For `Cc1ccc(C(=O)N2CCN(c3ccc([N+](=O)[O-])cc3)CC2)cc1Cl`, the Potency result in [10], in [7] and in [9] was “inactive” each time. Further, in [11], the Potency is 16.9 µM (active). In addition, in [3], the max response is -12.6% (inactive).

In the case of `O=C(NCc1ccc(Oc2ccccc2)cc1)c1nc(-c2cc(Br)c(O)c(Br)c2)no1`, the Potency in test [12] is 1.75 µM (active); in [5], 2.82 µM (active); in test [11] it was 0.849 µM (active); in [15] it was 42.9 µM (active). The Potency result in [13], in test [7] and in [9] was “inactive” throughout. The activity in test [14] was -16.2%; in test [16] it was -75.3%; in test [17] it was -0.151%. For the same compound, the outcome in [3] and in [8] was “inactive” in each case.

On to `C/C=C(/COC(=O)/C(C)=C/C)C(=O)OC/C=C/c1ccc(OC)cc1`, for which the Potency result in [5] and in test [9] was “inactive” in each case. Moreover, the outcome in [3] and in test [8] was “inactive” throughout.

Turning to `CC1OC2OC3C(OCC(O)C3O)OC(=O)C34CCC(C)(C)CC3C3=CCC5C6(C)CC(O)C(OC7OC(CO)C(O)C(O)C7OC7OCC(OC(=O)CC(C)(O)CC(=O)OC1C(OC1OCC(O)C(O)C1O)C2O)C(O)C7O)C(C)(CO)C6CCC5(C)C3(C)CC4O` (stereo unspecified), the Potency in test [6] is 7.96 µM (active).

As for `N#Cc1c[nH]c2c(C(=O)N3CCN(CCc4ccc(F)cc4)CC3)cccc12`, the Potency entry in test [5] and in test [7] was “inactive” each time. Besides, the Potency in test [10] is 15.1 µM (active); in [11] it was 13.5 µM (active). In test [6], the outcome is “inactive”. Moreover, in test [3], the max response was -7.89% (inactive).

In the case of `COc1ccc(C(=O)N(CCC(C)C)Cc2nc(C)c(C)n2Cc2ccccc2C)c(OC)c1`, the Potency in [10] is 0.952 µM (active); in test [11], 21.3 µM (active). Moreover, the results for the activity in test [14], in [16] and in test [17] were -8.43%, -68.8% and -7.99%, respectively. Moreover, the activity change, negative = inhibition in [15] is -6.57%. For the same compound, in test [6], the max response is -0.877% (inactive). In addition, the Potency entry in [7] and in test [9] was “inactive” each time.
